Experimental findings from PubChem BioAssay are described below.

Broadly, the inhibition is the change of the read-out against control, counted positive when it falls.

SMILES strings stand for the structures. Values without a mark were called inactive.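 The calls were made as follows: active = mean inhibition above 46.68%, the untreated control wells mean plus 3 SD; inactive = the rest.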

For the assay, the target named is Nuclear receptor coactivator 1 (Homo sapiens) (UniProt Q15788). Description: NCOA1 GAL4-fusion reporter inhibition – cell-based, luminescence, quadruplicate, confirmation (AID 588820).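 Also: 0% = DMSO wells and 100% = gossypol 36 µM treated wells.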 Conditions: HEK293 GAL4-SRC1 luciferase reporter, at 3.6 µM, hits give high values. In general terms: In a reporter assay the amount or activity of a reporter protein is the signal.
Sequence of Nuclear receptor coactivator 1 (Homo sapiens) (Q15788 whole entry, looked up, the tested form may be a part): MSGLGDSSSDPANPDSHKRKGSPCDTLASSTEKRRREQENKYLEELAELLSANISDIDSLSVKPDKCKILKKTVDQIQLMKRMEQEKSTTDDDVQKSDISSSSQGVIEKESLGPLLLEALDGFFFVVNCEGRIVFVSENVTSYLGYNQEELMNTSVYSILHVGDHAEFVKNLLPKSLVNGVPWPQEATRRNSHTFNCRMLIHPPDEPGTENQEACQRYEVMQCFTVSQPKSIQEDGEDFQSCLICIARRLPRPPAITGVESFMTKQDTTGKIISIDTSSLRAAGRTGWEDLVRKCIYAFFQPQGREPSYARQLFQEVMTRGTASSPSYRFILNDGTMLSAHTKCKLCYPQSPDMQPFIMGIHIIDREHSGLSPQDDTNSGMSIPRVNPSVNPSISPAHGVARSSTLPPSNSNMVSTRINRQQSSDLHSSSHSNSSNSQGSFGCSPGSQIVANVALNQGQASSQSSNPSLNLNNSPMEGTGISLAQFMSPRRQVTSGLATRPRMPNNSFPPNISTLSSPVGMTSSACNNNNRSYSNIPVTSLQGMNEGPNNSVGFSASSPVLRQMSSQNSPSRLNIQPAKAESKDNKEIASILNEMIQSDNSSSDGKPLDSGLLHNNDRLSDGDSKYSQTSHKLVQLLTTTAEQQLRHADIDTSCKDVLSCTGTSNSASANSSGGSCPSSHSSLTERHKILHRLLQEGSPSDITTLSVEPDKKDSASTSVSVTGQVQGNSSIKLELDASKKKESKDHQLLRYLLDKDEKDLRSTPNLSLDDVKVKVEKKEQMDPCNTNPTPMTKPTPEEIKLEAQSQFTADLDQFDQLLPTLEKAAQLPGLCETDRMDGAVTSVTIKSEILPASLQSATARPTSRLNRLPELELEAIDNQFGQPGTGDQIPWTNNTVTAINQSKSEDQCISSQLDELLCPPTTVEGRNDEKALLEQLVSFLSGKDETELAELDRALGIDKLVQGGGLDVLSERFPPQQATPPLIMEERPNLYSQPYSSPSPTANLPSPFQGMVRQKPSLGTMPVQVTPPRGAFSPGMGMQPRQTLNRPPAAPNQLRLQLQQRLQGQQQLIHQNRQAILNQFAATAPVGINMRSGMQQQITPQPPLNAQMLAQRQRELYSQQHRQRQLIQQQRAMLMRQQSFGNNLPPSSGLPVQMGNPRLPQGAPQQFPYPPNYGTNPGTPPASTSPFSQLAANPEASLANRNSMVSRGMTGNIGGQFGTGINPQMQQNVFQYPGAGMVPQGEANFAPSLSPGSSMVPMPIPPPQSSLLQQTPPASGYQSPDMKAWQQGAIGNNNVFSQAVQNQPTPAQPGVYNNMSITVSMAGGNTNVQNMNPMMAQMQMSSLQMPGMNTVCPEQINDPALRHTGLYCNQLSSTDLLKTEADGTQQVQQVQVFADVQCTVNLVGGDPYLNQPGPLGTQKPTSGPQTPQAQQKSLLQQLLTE
As to `Cc1cccc(C)c1-n1nnnc1C(c1cccs1)N1CCC2(CC1)C(=O)NCN2c1ccccc1` (stereo not given), the inhibition is 22.3%. The result for `N#Cc1c(Br)n(C2OC(CO)C(O)C2O)c2ncnc(N)c12` (stereo not given) reads 40.9%; that for `Cc1ccc2c(C)c3ccc4ccccc4c3c[n+]2c1`, 17.2%. Consider `C[C@H]1CCC[C@H](O)CCCCCc2cc(O)cc(O)c2C(=O)O1`, for which the inhibition was -4.86%. In the case of `COc1ccc2c(c1)/C(=C/c1cnc[nH]1)C(=O)N2`, the inhibition was 13.1%. With `COc1ccc(-n2nnnc2C(c2cccc(OC)c2OC)N2CCC(n3c(=O)[nH]c4ccccc43)CC2)cc1` (stereo not given), the inhibition was -18.7%. As for `O=C(c1cn(Cc2ccccc2F)c2ncccc12)C(F)(F)F`, the inhibition is -9.15%. The result for `CC(C)(C)c1ccc(CSc2cnn(C(C)(C)C)c(=O)c2Cl)cc1` reads -34.9%; that for `COc1ccc(-n2nnnc2C(CCSC)N2CCC(n3c(=O)[nH]c4ccccc43)CC2)cc1` (stereo not given), -13.8%; that for `O=Cc1cn(Cc2cccc([N+](=O)[O-])c2)c2ccccc12`, 39.9%. The result for `CCN(CC)C(=O)c1ccc(NC(=O)c2ccc(-n3cncn3)c([N+](=O)[O-])c2)cc1` reads -2.4%; that for `CCN(CC)C1=NC(=[N+](CC)CC)c2ccccc21`, 9.91%; that for `O=c1[nH]c2ccccc2n1C1CCN(C(c2cc3ccccc3o2)c2nnnn2-c2ccc3c(c2)OCCO3)CC1` (stereo not given), -27.1%. For `COc1cc2c(cc1OC)C1C(=O)c3ccc4c(c3OC1CO2)CC(C(C)C)O4` (stereo not given) the value was -30.2%.

On to `COc1cccc2c1C(=O)c1c(O)c3c(c(O)c1C2=O)CC(O)(C(C)=NO)CC3OC1CC(N)C(O)C(C)O1` (stereo not given), for which the inhibition is -12.8%.
